system: EfPiwi piRISC loaded with L1MC piRNA (26 nt); assay: pre-steady-state target cleavage rate (min^-1); auxiliary factor: none (no Gtsf1); guide: L1MC piRNA 5'p-UAACUAAAUACUAUGCAAGCUGUAGG; MIWI and MILI are mouse PIWI proteins and EfPiwi is from a freshwater sponge; tags in brackets are library labels; higher = faster piRNA-guided slicing of the target
Method in brief: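 For Cleave-'n-Seq, a transcribed, DNA-blocked target RNA library […] met 1 nM active affinity-purified piRISC with one synthetic guide at 33 °C for 0–8 or 0–960 min in HEPES–potassium acetate buffer, with or without 500 nM GTSF1 partner protein. Uncleaved targets were sequenced and normalised to depth and weakly complementary targets, with three trials pooled and k3 capped at 0.0001 min^-1. A burst-and-steady-state fit supplied the pre-steady-state cleavage rate.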

pre-steady-state target cleavage rate, < 0.0001:
UCCUGGAUGUCGAACGAUAGUAUUUGAGUUA, UCCUGGAUGUCGAAGCAUAGAUAUUUAGUUA, UCCUGGAUGUCGAAGCAUAGUAUUUACUAA, UCCUGGAUGUCGAUGCAUAGAAUUUAGUAA, UCCUGGAUGUCGAACCAUAGUAUUUCAGUUA, UCCUGGAUGUCCUUGCAAUCAUAAAUCAAA [g14:g19:cont:t1A], UCCUGGAUGUCGAACGUAUCUAUUUACAUA, UCCUGGAUGUCGUUGCAUAGUAUUUAGCUA, UCCUCCUACAGCUUCCAUAGUAUAUAGUUA, UCCUGGAUGAGCUUGCAUAGAUUUUAGUAA, UCCUGGAUGUCGAACGUUAGAAUUUUGUUA, UCCUGGAUGUCGAACGUAUGUAUUUGAGUUA, UCCUGGAUGUCGUUGCAUAGUAUUUUCAAA [g6:g18:cont:t1A], UCCUGGAACAGCUUCCAUAGUAUUUACUUA, UCCUGGAUGUCGAACGUAUCUAUUUGGUUA, UCCUGGAUGUCGAACGAUAAUAUUUAGUUA
